Test results: PubChem BioAssay (Tox21)
Values joined by “and” are separate entries in the source; they are usually repeats but may differ in a detail not shown here. Equal entries are not always repeated. Results filed as inconclusive are left out. More than one record can exist for a structure, and the calls need not agree. Active and inactive are the calls of the source. Unless noted, the call rests on the fitted dose curve; in most records, active means well fitted curve in the direction sought with a large enough effect in the repeat runs; inconclusive means weak or mixed curves; inactive means no such curve, though single readings can be large; an effect the other way counts as inactive or inconclusive.

How the values were obtained:
[1] = qHTS assay to test for compound auto fluorescence at 460 nm (blue) in HEK293 cell free culture (AID 720681)
Outline: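 Compounds were added to cell-free DMEM with 10% FBS and fluorescence read directly. The blue channel used 405 nm excitation and 460 nm emission, with triamterene as the reference fluorophore.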

[2] = qHTS assay to test for compound auto fluorescence at 535 nm (green) in HEK293 cell free culture (AID 720682)
Outline: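 No cells present: wells hold DMEM supplemented with 10% FBS, into which compound or vehicle is pinned. Green emission is then recorded (485 nm excitation, 535 nm emission) and scaled to fluorescein.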

[3] = qHTS assay to test for compound auto fluorescence at 590 nm (red) in HEK293 cell free culture (AID 720683)
Outline: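 Cell-free wells of DMEM with 10% FBS received compound, and intrinsic fluorescence was read at excitation/emission 540/590 nm. Values expressed as equivalence to Rose Bengal sodium.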

[4] = qHTS assay to test for compound auto fluorescence at 590 nm (red) in HepG2 cell free culture (AID 720684)
Outline: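 Rose Bengal sodium served as the reference for red signal. Test compounds were dispensed into serum-containing MEM (10% FBS) without cells, and plates were read at 540/590 nm.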

[5] = qHTS assay to test for compound auto fluorescence at 460 nm (blue) in HepG2 cell free culture (AID 720685)
Outline: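 Cell-free plates of MEM plus 10% FBS received 23 nL compound or DMSO vehicle; blue-channel (405/460 nm) intensity scored against triamterene as reference fluorophore.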

[6] = qHTS assay to test for compound auto fluorescence at 535 nm (green) in HepG2 cell free culture (AID 720686)
[7] = qHTS assay to test for compound auto fluorescence at 460 nm (blue) in HepG2 cells (AID 720687)
Outline: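 HepG2 cells in MEM with 10% FBS, attached overnight at 37 C, were exposed to compound or DMSO for 1 hr at 37 C, 5% CO2. Blue fluorescence was read at 405/460 nm, with triamterene as reference fluorophore.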

[8] = target: Glucocorticoid receptor (Homo sapiens) (UniProt P04150); assay: qHTS assay to identify small molecule agonists of the glucocorticoid receptor (GR) signaling pathway (AID 720691; active means well fitted activation curve with a large enough effect in the signal ratio in the repeat runs, not every such curve was filed as active; the % refers to the signal ratio)
Outline: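 Steps: seed GR-bla HeLa cells, incubate 4 h at 37 C/5% CO2; pin-transfer DMSO-dissolved compounds; incubate 18 h at 37 C; add LiveBLAzer B/G FRET substrate; after 2 h at room temperature, measure fluorescence.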

[9] = qHTS assay to identify small molecule antagonists of the glucocorticoid receptor (GR) signaling pathway - cell viability counter screen (AID 720693); further: nearly all actives have a fitted effect of over 55% in size
[10] = qHTS assay for identifying genotoxic compounds that show differential cytotoxicity against isogenic chicken DT40 cell lines with known DNA damage response pathways - wild type cell line (AID 743012); further: nearly all actives have a fitted effect of over 60% in size; further: potency means the concentration at half of the fitted maximal effect
Outline: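 Cytotoxicity in repair-proficient parental chicken DT40 cells serves as the comparator for Rad54/Ku70- and Rev3-deficient lines. Cells were exposed to compounds for 40 h at 37 C/5% CO2, and ATP-based luminescence (CellTiter-Glo) measured viability.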

[11] = qHTS assay for identifying genotoxic compounds that show differential cytotoxicity against isogenic chicken DT40 cell lines with known DNA damage response pathways - Rev3 mutant cell line (AID 743014); further: nearly all actives have a fitted effect of over 55% in size; further: potency means the concentration at half of the fitted maximal effect
[12] = qHTS assay for identifying genotoxic compounds that show differential cytotoxicity against isogenic chicken DT40 cell lines with known DNA damage response pathways - Rad54/Ku70 mutant cell line (AID 743015); further: nearly all actives have a fitted effect of over 60% in size; further: potency means the concentration at half of the fitted maximal effect
[13] = qHTS assay to identify small molecule antagonists of the androgen receptor (AR) signaling pathway - cell viability counter screen (AID 743033; further: nearly all actives have a fitted effect of over 45% in size; further: potency means the concentration at half of the fitted maximal effect)
[14] = qHTS assay to identify small molecule antagonists of the androgen receptor (AR) signaling pathway using the MDA cell line - cell viability counter screen (AID 743041; further: nearly all actives have a fitted effect of over 45% in size)
Outline: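 Cytotoxicity counter screen: MDA-kb2 AR-luc cells, compound + R1881, 16 h, 37C, 0% CO2; CellTiter-Fluor added at 15.5 h, fluorescence read after 30 min.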

[15] = target: Glucocorticoid receptor (Homo sapiens) (UniProt P04150); assay: qHTS assay to identify small molecule antagonists of the glucocorticoid receptor (GR) signaling pathway (AID 720692; active means well fitted inhibition curve with a large enough effect in the signal ratio in the repeat runs, not every such curve was filed as active; the % refers to the signal ratio)
Outline: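 Antagonism was scored as loss of dexamethasone-driven (5 nM final) reporter signal in HeLa cells bearing a glucocorticoid response element–beta-lactamase construct, after 18 h compound exposure at 37 C and 2 h FRET substrate loading.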

[16] = target: Androgen receptor (Homo sapiens) (UniProt P10275); assay: qHTS assay to identify small molecule antagonists of the androgen receptor (AR) signaling pathway (AID 743035; active means well fitted inhibition curve with a large enough effect in the signal ratio in the repeat runs, not every such curve was filed as active; the % refers to the signal ratio)
Outline: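 Steps: seed AR-UAS-bla GripTite HEK293 cells, incubate 4 h at 37C; pin in test compound, then add agonist R1881; incubate 16 h at 37C; add LiveBLAzer B/G FRET substrate, 2 h at room temperature; read fluorescence.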

[17] = target: Androgen receptor (Homo sapiens) (UniProt P10275); assay: qHTS assay to identify small molecule agonists of the androgen receptor (AR) signaling pathway (AID 743036; active means well fitted activation curve with a large enough effect in the signal ratio in the repeat runs, with a control signal flat, not every such curve was filed as active; the % refers to the signal ratio)
Outline: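 Quantitative HTS of the Tox21 10K library in HEK293 cells bearing a stably integrated UAS-controlled beta-lactamase reporter. Compound exposure lasted 16 h at 37C. Reporter activity was detected by FRET substrate fluorescence after 2 h at room temperature.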

[18] = target: Androgen receptor (Homo sapiens) (UniProt P10275); assay: qHTS assay to identify small molecule agonists of the androgen receptor (AR) signaling pathway using the MDA cell line (AID 743040; further: nearly all actives have a fitted effect of over 20% in size); conditions: MDA-kb2 AR-luc cells, MMTV luciferase, 16 h; activity change: at 70.3 µM (top of the series), stronger effect = higher value
Outline: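 Luciferase read-out, ONE-Glo, 30 min RT. Cells: MDA-kb2 AR-luc, MMTV promoter with AR and GR response elements. Compound exposure 16 h, 37C, 0% CO2, after 5 h pre-incubation. qHTS agonist mode.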

[19] = target: Androgen receptor (Homo sapiens) (UniProt P10275); assay: qHTS assay to identify small molecule antagonists of the androgen receptor (AR) signaling pathway using the MDA cell line (AID 743042; further: nearly all actives have a fitted effect of over 55% in size)
Outline: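 MDA-kb2 breast carcinoma cells carrying MMTV-luciferase (AR/GR responsive) were co-treated with compounds and the agonist R1881 for 16 h at 37C. Inhibition read as ONE-Glo luminescence; CellTiter-Fluor fluorescence measured in parallel for cytotoxicity.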
On the % scale 0 is the no-effect control and ±100 the full control effect.

Glucocorticoid receptor (Homo sapiens), sequence (P04150 whole entry, looked up): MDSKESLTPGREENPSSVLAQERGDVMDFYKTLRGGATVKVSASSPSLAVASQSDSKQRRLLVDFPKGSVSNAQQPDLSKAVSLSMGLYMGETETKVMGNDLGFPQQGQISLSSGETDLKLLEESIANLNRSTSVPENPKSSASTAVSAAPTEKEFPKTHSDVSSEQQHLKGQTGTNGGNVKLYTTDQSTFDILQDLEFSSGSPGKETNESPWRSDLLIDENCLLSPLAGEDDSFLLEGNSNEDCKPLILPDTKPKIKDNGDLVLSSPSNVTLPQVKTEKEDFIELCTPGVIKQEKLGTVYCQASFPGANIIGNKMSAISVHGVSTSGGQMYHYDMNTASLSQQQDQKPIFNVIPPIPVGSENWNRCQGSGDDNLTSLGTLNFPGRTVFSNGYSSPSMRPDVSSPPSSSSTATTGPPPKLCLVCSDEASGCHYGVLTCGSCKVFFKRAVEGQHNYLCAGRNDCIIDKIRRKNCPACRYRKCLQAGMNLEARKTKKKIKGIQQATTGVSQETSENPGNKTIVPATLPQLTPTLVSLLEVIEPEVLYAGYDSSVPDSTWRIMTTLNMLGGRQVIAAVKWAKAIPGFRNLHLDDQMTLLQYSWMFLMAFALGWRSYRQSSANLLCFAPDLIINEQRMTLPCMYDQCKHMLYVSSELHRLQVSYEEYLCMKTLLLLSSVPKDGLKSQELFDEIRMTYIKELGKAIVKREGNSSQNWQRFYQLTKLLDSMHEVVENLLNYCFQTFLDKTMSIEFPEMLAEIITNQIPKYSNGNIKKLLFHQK
Androgen receptor (Homo sapiens), sequence (P10275 whole entry, looked up): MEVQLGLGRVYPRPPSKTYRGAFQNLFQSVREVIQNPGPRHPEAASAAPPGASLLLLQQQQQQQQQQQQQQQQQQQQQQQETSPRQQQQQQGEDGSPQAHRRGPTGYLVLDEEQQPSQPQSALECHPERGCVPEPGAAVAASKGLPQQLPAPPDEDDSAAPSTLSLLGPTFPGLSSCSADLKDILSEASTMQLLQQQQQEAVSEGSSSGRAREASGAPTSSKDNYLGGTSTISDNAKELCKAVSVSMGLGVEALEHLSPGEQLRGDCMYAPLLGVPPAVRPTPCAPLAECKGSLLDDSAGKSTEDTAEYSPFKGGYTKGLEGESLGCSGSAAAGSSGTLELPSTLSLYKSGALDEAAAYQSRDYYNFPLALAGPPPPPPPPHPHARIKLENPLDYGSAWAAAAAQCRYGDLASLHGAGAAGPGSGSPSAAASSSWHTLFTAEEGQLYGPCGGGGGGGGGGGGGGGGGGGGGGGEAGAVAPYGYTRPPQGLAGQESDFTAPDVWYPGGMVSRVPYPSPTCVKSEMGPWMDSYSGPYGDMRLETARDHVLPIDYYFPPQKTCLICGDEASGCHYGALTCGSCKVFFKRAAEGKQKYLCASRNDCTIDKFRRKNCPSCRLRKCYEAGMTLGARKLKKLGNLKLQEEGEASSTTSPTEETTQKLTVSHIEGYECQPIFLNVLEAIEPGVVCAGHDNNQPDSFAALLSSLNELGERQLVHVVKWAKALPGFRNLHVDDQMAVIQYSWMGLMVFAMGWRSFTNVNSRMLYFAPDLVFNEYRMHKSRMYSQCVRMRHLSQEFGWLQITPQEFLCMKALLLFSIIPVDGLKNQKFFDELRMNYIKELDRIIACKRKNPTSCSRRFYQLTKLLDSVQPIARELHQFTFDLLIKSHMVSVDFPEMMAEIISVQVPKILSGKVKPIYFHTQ

CCC(C)(C)O
inactive: outcome [1] | outcome [2] | outcome [3] | outcome [4] | outcome [5] | outcome [6] | outcome [7] | Potency [8] | Potency [9] | Potency [10] | Potency [11] | Potency [12] | Potency [13] | Potency [14]

CC(=O)OC(c1ccccc1)C(Cl)(Cl)Cl (centres undefined)
inactive: outcome [1] | outcome [2] | outcome [3] | outcome [4] | outcome [7] | Potency [8] | Potency [11] | Potency [14]

CCCCCCCCCCCCN=C(N)N
active: Potency [10] 845 nM | Potency [11] 1.89 µM | Potency [12] 1.06 µM
inactive: fluorescence, % of fluorescent control [1] -0.0835% [at 3.72 µM] | activity change [2] 0.0011% [at 3.72 µM] | fluorescence, % of fluorescent control [3] 0.145% [at 3.72 µM] | fluorescence, % of fluorescent control [5] -0.0023% [at 3.72 µM] | fluorescence, % of fluorescent control [7] 0.0214% [at 3.72 µM] | activation [8] -0.603% [at 3.1 µM] | viability change, negative = cytotoxic [9] -13.6% [at 3.15 µM] | viability change, negative = cytotoxic [14] -10.3% [at 3.79 µM]

c1ccc2c(c1)sc1ccccc12
inactive: outcome [1] | outcome [2] | outcome [3] | outcome [4] | outcome [5] | outcome [6] | outcome [7] | Potency [8] | Potency [15] | Potency [9] | Potency [10] | Potency [13] | Potency [14]

O=C=NC1CCCCC1
inactive: outcome [1] | outcome [2] | outcome [3] | outcome [4] | outcome [6] | outcome [7] | Potency [8] | Potency [15] | Potency [9] | Potency [10] | Potency [11] | Potency [12] | Potency [13] | Potency [14]

O=CC=O
inactive and 49.9 µM (active): Potency [11]
inactive: outcome [1] | outcome [2] | outcome [3] | outcome [4] | outcome [6] | outcome [7] | Potency [8] | Potency [15] | Potency [9] | Potency [10] | Potency [12] | Potency [13] | Potency [16] | Potency [17] | Potency [18] | Potency [14] | Potency [19]

CN(C)C(=O)Nc1cccc(OC(=O)NC(C)(C)C)c1
inactive: outcome [1] | outcome [2] | outcome [3] | outcome [4] | outcome [7] | Potency [8] | Potency [15] | Potency [9] | Potency [10] | Potency [13] | Potency [14]

CCCN(CCC)c1c([N+](=O)[O-])cc(C(C)C)cc1[N+](=O)[O-]
inactive and 61.1 µM (active): Potency [10]
inactive and 54.5 µM (active): Potency [12]
inactive: outcome [1] | outcome [2] | outcome [3] | outcome [6] | outcome [7] | Potency [11] | Potency [13] | Potency [14]

CC(C)c1ccc(NC(=O)N(C)C)cc1
active: Potency [11] 68.5 µM
inactive: outcome [1] | outcome [2] | outcome [3] | outcome [4] | outcome [6] | outcome [7] | Potency [8] | Potency [15] | Potency [9] | Potency [10] | Potency [13] | Potency [14]

CC(C)CCON=O
inactive: outcome [1] | outcome [2] | outcome [3] | outcome [4] | outcome [6] | outcome [7] | Potency [8] | Potency [15] | Potency [9] | Potency [10] | Potency [11] | Potency [12] | Potency [13] | Potency [14]

C[Si](Cn1cncn1)(c1ccc(F)cc1)c1ccc(F)cc1
inactive: outcome [1] | outcome [2] | outcome [3] | outcome [4] | outcome [5] | outcome [6] | outcome [7] | Potency [9] | Potency [14]
active: Potency [10] 12.6 µM and 10.9 µM | Potency [11] 3.98 µM and 4.86 µM | Potency [12] 8.92 µM and 9.69 µM | Potency [13] 14.3 µM

c1ccc2sc(SNC3CCCCC3)nc2c1
inactive: outcome [1] | outcome [2] | outcome [3] | outcome [7] | Potency [8] | Potency [15] | Potency [9] | Potency [13] | Potency [14]
inactive and 61.1 µM (active): Potency [10] | Potency [11]
inactive and 54.5 µM (active): Potency [12]

CC(Cc1ccccc1)NCc1ccccc1Cl (centres undefined)
inactive: outcome [1] | outcome [2] | outcome [3] | outcome [5] | outcome [6] | outcome [7] | Potency [8] | Potency [15] | Potency [9] | Potency [13] | Potency [14]
active: Potency [10] 18800 nM | Potency [11] 15 µM | Potency [12] 18.8 µM

CCCCCCCCCCCCCCCl
inactive: outcome [1] | outcome [2] | outcome [3] | outcome [4] | outcome [5] | outcome [6] | outcome [7] | Potency [8] | Potency [15] | Potency [10] | Potency [11] | Potency [12] | Potency [13] | Potency [14]

O=C1CC[C@@]2(O)[C@H]3Cc4ccc(O)c5c4[C@@]2(CCN3CC2CC2)[C@H]1O5
inactive: outcome [1] | outcome [2] | outcome [3] | outcome [6] | outcome [7] | Potency [8] | Potency [15] | Potency [10] | Potency [11] | Potency [12] | Potency [13] | Potency [14]

Nc1cccc2ccccc12
inactive: outcome [1] | outcome [2] | outcome [3] | outcome [5] | outcome [6] | outcome [7] | Potency [13] | Potency [14]

Cc1ccccc1
inactive: Potency [8] | Potency [15] | Potency [9] | Potency [10] | Potency [11] | Potency [13] | Potency [14]

CCOc1cccc(C2(N3CCN(c4ccccc4)CC3)CCC(C)CC2)c1 (centres undefined)
inactive: outcome [1] | outcome [2] | outcome [3] | outcome [4] | outcome [5] | outcome [6] | outcome [7] | Potency [8] | Potency [15] | Potency [9] | Potency [10] | Potency [13] | Potency [14]
